# How the values were obtained:
# Assay in all cases: yeast three-hybrid, YBZ-1, SC-Leu-His + 0.5 mM 3-AT, 4 days
# Settings in all cases: tags: N-Gal4 AD-HA kept; label: inside an RPR1-promoter hybrid RNA with tandem MS2 sites; ssRNA
# PUM1 PUF domain R3-SHG = PUM1 PUF domain R3-SHG (Homo sapiens, UniProt Q14671 828-1176, C935S;R936H;Q939G)
# How it was run: (§1)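 The interaction score is the logarithmic change in variant frequency from input to selection. It uses log2, with a pseudocount of 1 for absent variants, and frequencies came from PCR-amplified, Illumina-sequenced repeat regions. The libraries were Pumilio-1 PUF domains randomized at the three base-contacting residues per repeat, co-expressed with matching RNA elements in strain YBZ-1 (LexA–MS2 coat fusion, HIS3 reporter). Plating lasted four days on SC-Leu (input) or SC-Leu-His + 0.5 mM 3-AT (selection).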
# PUM1 PUF domain R6-SFG = target: T1, PUM1 PUF domain R6-SFG (Homo sapiens, UniProt Q14671 828-1176, N1043S;Y1044F;Q1047G)
# T1 sequence: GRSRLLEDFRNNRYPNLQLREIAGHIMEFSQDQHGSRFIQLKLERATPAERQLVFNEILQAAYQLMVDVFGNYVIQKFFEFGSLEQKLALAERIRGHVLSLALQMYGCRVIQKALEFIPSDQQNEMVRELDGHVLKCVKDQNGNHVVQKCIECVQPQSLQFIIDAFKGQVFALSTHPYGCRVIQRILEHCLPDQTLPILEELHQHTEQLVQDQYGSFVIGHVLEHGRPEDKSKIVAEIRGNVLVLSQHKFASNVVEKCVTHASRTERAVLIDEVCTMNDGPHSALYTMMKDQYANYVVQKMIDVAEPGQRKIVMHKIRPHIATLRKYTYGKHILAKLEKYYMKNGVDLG
# How it was run: as §1
# PUM1 PUF domain R4-PWS = PUM1 PUF domain R4-PWS (Homo sapiens, UniProt Q14671 828-1176, N971P;H972W;Q975S)
# How it was run: as §1
# PUM1 PUF domain R8-SYW = PUM1 PUF domain R8-SYW (Homo sapiens, UniProt Q14671 828-1176, N1122S;Q1126W)
# How it was run: as §1
# PUM1 PUF domain R7-QFR = PUM1 PUF domain R7-QFR (Homo sapiens, UniProt Q14671 828-1176, S1079Q;N1080F;E1083R)
# How it was run: as §1
# PUM1 PUF domain R7-LNS = PUM1 PUF domain R7-LNS (Homo sapiens, UniProt Q14671 828-1176, S1079L;E1083S)
# How it was run: as §1
# PUM1 PUF domain R7-CRR = PUM1 PUF domain R7-CRR (Homo sapiens, UniProt Q14671 828-1176, S1079C;N1080R;E1083R)
# How it was run: as §1
# PUM1 PUF domain R7-RRR = PUM1 PUF domain R7-RRR (Homo sapiens, UniProt Q14671 828-1176, S1079R;N1080R;E1083R)
# How it was run: as §1
# PUM1 PUF domain R4-PFS = PUM1 PUF domain R4-PFS (Homo sapiens, UniProt Q14671 828-1176, N971P;H972F;Q975S)
# How it was run: as §1
# PUM1 PUF domain R7-LSC = PUM1 PUF domain R7-LSC (Homo sapiens, UniProt Q14671 828-1176, S1079L;N1080S;E1083C)
# How it was run: as §1
sequence,measurement,setting,value
GGCUAGAACUAGUGGAUCCCCCGGCGCCCGGCGGCUCGAGCCCGGGUAAGUGUAAGUAGUCUGCAUGCCGCCGGGCGCCAUGCCUGCAGGUCGACUCUAGAAAACAUG,binding signal,PUM1 PUF domain R3-SHG,2.83 log2 enrichment (interaction score)
GGCUAGAACUAGUGGAUCCCCCGGCGCCCGGCGGCUCGAGCCCGGGUAAGUGUAAAUAGUCUGCAUGCCGCCGGGCGCCAUGCCUGCAGGUCGACUCUAGAAAACAUG,binding signal,PUM1 PUF domain R6-SFG,4.88 log2 enrichment (interaction score)
same,binding signal,PUM1 PUF domain R4-PWS,6.05 log2 enrichment (interaction score)
same,binding signal,PUM1 PUF domain R8-SYW,3.33 log2 enrichment (interaction score)
same,binding signal,PUM1 PUF domain R3-SHG,3.6 log2 enrichment (interaction score)
GGCUAGAACUAGUGGAUCCCCCGGCGCCCGGCGGCUCGAGCCCGGGUAAGUCUAAAUAGUCUGCAUGCCGCCGGGCGCCAUGCCUGCAGGUCGACUCUAGAAAACAUG,binding signal,PUM1 PUF domain R7-QFR,2.43 log2 enrichment (interaction score)
same,binding signal,PUM1 PUF domain R7-LNS,0.35 log2 enrichment (interaction score)
same,binding signal,PUM1 PUF domain R7-CRR,0.18 log2 enrichment (interaction score)
same,binding signal,PUM1 PUF domain R7-RRR,3.52 log2 enrichment (interaction score)
GGCUAGAACUAGUGGAUCCCCCGGCGCCCGGCGGCUCGAGCCCGGGUAAGUGUAUAUAGUCUGCAUGCCGCCGGGCGCCAUGCCUGCAGGUCGACUCUAGAAAACAUG,binding signal,PUM1 PUF domain R4-PFS,4.11 log2 enrichment (interaction score)
GGCUAGAACUAGUGGAUCCCCCGGCGCCCGGCGGCUCGAGCCCGGGUAAGUGUAAUUAGUCUGCAUGCCGCCGGGCGCCAUGCCUGCAGGUCGACUCUAGAAAACAUG,binding signal,PUM1 PUF domain R3-SHG,0.72 log2 enrichment (interaction score)
GGCUAGAACUAGUGGAUCCCCCGGCGCCCGGCGGCUCGAGCCCGGGUAAGUGUACAUAGUCUGCAUGCCGCCGGGCGCCAUGCCUGCAGGUCGACUCUAGAAAACAUG,binding signal,PUM1 PUF domain R4-PFS,5.13 log2 enrichment (interaction score)
same,binding signal,PUM1 PUF domain R4-PWS,4.61 log2 enrichment (interaction score)
GGCUAGAACUAGUGGAUCCCCCGGCGCCCGGCGGCUCGAGCCCGGGUAAGUUUAAAUAGUCUGCAUGCCGCCGGGCGCCAUGCCUGCAGGUCGACUCUAGAAAACAUG,binding signal,PUM1 PUF domain R7-LNS,5.15 log2 enrichment (interaction score)
same,binding signal,PUM1 PUF domain R7-LSC,4.33 log2 enrichment (interaction score)
same,binding signal,PUM1 PUF domain R7-CRR,2.87 log2 enrichment (interaction score)
same,binding signal,PUM1 PUF domain R7-RRR,3.77 log2 enrichment (interaction score)

# Reference: PMC8384837, “Expanding the binding specificity for RNA recognition by a PUF domain”
